# Experimental data from ChEMBL document CHEMBL3988442, “University of Dundee, Small-Polar-MMV Screening Library” (2021).
# For some assays here: Measured potencies and affinities stand elsewhere.
# What was measured:
# Design in all cases: scale not given: direction of the effect not stated beside the values
# [1] = molecular target: Protein translocase subunit SecA (Escherichia coli (strain K12)) (UniProt P10408); experiment: Assay to Identify E. coli SecA ATPase Inhibitors; format: functional; details: 30 µM
# [2] = molecular target: T1, Ubiquitin-activating enzyme e1, putative (Leishmania donovani (strain BPK282A1)) (UniProt E9BSI1); experiment: Leishmania donovani Ubiquitin Activating Enzyme (LdE1); format: functional; details: 30 µM
# T1 sequence (whole entry): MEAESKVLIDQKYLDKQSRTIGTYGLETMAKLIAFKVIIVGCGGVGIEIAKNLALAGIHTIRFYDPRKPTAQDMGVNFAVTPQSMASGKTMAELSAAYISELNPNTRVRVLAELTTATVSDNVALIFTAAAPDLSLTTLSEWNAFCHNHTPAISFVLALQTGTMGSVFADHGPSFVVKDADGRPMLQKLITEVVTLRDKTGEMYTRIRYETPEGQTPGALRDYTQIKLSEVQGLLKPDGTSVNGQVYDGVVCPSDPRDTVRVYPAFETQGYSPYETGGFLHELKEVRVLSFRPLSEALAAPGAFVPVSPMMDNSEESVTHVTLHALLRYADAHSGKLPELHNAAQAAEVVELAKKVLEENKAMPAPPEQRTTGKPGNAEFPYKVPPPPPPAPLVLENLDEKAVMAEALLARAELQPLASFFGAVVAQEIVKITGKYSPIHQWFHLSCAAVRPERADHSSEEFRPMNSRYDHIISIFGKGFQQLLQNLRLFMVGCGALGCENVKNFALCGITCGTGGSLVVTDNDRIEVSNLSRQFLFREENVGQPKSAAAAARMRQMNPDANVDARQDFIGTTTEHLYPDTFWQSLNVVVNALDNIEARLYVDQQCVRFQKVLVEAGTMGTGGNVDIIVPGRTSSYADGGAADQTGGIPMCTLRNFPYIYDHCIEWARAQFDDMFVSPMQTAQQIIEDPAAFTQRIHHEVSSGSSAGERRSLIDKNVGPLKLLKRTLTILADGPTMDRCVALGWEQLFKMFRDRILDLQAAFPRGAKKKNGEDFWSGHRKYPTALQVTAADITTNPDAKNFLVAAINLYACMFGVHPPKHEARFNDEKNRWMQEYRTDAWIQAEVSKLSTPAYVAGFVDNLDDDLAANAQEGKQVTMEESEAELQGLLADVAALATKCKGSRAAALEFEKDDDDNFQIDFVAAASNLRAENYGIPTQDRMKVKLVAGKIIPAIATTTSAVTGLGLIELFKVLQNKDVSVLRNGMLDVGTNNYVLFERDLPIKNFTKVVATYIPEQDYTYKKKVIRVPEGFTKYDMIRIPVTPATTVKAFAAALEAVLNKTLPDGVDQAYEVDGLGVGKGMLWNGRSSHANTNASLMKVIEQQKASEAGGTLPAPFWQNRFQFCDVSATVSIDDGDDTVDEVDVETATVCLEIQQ
# [3] = molecular target: AMP-activated protein kinase, AMPK (Homo sapiens) (UniProt P54646+O43741+P54619+Q9UGJ0+Q9Y478+Q13131+Q9UGI9); experiment: AMP-dependent Kinase enzyme assay. An in vitro enzyme assay that detects ADP turnover that is directly proportional to AMPK activity. This uses naive AMPK that is activated during the assay with MK-8722; format: functional; details: 30 µM
# [4] = molecular target: Sialic acid-binding Ig-like lectin 9 (Homo sapiens) (UniProt Q9Y336); experiment: Hs-Siglec9 ALPHAscreen SOP 20170721; details: 10 µM
# Trypanosoma cruzi = experiment: Trypanosoma cruzi phosphomannomutase and mannose-1-phosphate guanylyltransferase assay; format: functional; details: 10 µM
# [5] = molecular target: T2, Arginase-2, mitochondrial (Homo sapiens) (UniProt P78540); experiment: in vitro enzyme assay to detect the production of urea directly proportional to the activity of Arginase II; format: functional; details: 33.3 µM; note: in the data most compounds retested in dose-response had high values
# T2 sequence (whole entry): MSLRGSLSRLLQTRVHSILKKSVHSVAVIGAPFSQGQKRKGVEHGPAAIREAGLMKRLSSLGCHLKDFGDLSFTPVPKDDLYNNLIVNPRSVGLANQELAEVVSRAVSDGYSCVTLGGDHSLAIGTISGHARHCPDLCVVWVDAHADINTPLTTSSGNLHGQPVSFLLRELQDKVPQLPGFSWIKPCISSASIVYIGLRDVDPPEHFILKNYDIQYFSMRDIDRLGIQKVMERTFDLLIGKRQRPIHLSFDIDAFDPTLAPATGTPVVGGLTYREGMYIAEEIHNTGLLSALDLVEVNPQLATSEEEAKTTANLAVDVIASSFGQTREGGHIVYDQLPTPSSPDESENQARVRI
# [6] = molecular target: T3, Proteasome subunit beta (Trypanosoma cruzi) (UniProt O96673); experiment: Trypanosoma cruzi proteasome chymotrypsin-like activity (TcProtChymo) assay.; note: in the data most compounds retested in dose-response had high values; format: functional; details: 9.37 µM
# T3 sequence (whole entry): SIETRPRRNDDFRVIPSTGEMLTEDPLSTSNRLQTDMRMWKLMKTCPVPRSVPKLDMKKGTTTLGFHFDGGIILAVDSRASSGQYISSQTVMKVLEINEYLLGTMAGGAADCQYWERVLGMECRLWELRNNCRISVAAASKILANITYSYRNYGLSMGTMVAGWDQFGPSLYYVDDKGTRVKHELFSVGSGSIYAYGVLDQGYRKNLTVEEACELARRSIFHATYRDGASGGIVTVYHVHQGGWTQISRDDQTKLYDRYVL
# Homo sapiens = organism: Homo sapiens; experiment: To identify inhibition of the IFN signalling (Jak-Stat) pathway via expression of an eGFP reporter gene under the control of an IFN-stimulated response element (ISRE) containing MxA promoter.; format: functional; details: 30 µM
# [7] = molecular target: T4, Tyrosyl-tRNA synthetase, putative (Trypanosoma cruzi (strain CL Brener)) (UniProt Q4DSP6); experiment: Trypanosoma cruzi tyrosyl tRNA synthetase (TcYRS) _High Tyrosine SOP; format: functional; details: 30 µM; note: in the data most compounds retested in dose-response had high values
# T4 sequence (whole entry): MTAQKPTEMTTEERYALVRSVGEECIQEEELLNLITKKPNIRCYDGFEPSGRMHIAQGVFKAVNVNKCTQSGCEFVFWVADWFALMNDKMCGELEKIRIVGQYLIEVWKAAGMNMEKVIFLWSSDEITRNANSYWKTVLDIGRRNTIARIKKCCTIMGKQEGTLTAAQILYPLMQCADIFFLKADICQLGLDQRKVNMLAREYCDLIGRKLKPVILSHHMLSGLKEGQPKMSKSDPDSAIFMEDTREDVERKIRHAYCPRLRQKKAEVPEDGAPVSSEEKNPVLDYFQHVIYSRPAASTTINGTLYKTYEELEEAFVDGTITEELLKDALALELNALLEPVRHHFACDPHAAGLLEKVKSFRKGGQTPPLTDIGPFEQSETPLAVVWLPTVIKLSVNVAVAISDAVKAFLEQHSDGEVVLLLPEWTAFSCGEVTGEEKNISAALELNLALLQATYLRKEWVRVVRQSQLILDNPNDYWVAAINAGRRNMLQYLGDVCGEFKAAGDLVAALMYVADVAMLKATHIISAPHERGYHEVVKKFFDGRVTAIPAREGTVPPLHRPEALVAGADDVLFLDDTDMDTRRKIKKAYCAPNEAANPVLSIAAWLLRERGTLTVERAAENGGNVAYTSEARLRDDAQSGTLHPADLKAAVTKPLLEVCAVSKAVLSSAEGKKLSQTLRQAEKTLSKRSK
# [8] = molecular target: T4, Tyrosyl-tRNA synthetase, putative (Trypanosoma cruzi (strain CL Brener)); experiment: Trypanosoma cruzi tyrosyl tRNA synthetase (TcYRS) SOP; format: functional; details: 30 µM
# [9] = molecular target: Chromo domain-containing protein 1 (Saccharomyces cerevisiae (strain ATCC 204508 / S288c) (Baker's yeast)) (UniProt P32657); experiment: ScCHD-1 Enzyme Inhibition Assay; format: functional; details: 30 µM; note: in the data most compounds retested in dose-response had high values
# Chromo domain-containing protein 1 (Saccharomyces cerevisiae (strain ATCC 204508 / S288c) (Baker's yeast)), sequence (P32657 whole entry, the tested form may be a part): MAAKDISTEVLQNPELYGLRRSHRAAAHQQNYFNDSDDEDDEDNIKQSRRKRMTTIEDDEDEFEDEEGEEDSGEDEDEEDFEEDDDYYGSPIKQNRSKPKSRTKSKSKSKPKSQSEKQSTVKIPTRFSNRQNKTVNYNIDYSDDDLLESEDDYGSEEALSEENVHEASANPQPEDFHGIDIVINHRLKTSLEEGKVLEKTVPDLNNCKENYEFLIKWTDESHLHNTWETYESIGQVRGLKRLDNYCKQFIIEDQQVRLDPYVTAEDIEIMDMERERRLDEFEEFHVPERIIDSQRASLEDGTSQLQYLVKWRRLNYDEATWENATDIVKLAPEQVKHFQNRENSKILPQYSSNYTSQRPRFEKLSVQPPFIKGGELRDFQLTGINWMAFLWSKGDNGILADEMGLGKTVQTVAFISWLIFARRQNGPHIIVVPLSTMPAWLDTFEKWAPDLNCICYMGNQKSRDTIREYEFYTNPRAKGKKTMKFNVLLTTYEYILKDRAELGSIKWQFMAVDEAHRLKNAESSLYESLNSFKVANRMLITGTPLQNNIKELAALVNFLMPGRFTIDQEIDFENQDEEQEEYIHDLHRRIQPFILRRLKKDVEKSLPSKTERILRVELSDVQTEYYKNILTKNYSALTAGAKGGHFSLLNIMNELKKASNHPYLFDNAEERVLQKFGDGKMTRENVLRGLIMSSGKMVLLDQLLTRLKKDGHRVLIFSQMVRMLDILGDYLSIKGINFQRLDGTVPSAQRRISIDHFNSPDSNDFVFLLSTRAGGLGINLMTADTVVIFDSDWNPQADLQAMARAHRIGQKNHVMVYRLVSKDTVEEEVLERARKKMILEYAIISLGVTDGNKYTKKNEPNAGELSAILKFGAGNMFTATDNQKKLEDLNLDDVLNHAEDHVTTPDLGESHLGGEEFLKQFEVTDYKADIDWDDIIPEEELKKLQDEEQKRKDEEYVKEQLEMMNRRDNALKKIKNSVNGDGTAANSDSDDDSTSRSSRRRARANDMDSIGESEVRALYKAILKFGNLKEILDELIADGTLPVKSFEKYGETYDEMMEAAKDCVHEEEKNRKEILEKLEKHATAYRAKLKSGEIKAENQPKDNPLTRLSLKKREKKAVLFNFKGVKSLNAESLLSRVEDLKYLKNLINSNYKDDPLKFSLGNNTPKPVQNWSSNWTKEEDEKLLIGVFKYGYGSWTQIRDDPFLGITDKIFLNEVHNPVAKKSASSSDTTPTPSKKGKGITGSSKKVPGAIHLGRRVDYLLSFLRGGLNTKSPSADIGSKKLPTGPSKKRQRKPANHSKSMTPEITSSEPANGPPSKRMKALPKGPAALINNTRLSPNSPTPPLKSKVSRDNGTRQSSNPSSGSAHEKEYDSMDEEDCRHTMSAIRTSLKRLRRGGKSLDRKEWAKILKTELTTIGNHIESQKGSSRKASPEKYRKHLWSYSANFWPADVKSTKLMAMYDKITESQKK
# Sialic acid-binding Ig-like lectin 9 (Homo sapiens), sequence (Q9Y336 whole entry): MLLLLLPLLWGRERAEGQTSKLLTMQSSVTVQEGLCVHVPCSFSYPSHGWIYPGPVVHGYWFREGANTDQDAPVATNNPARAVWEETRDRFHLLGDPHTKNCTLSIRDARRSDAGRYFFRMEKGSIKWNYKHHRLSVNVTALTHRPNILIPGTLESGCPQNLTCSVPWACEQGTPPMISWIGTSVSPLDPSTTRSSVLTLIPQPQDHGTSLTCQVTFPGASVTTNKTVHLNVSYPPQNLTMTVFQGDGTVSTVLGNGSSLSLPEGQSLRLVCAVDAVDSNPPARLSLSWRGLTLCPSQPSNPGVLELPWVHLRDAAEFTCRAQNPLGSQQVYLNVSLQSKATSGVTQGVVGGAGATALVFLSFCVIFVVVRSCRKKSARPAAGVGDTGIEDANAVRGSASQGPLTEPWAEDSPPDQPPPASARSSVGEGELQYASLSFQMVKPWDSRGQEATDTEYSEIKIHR
# Protein translocase subunit SecA (Escherichia coli (strain K12)), sequence (P10408 whole entry): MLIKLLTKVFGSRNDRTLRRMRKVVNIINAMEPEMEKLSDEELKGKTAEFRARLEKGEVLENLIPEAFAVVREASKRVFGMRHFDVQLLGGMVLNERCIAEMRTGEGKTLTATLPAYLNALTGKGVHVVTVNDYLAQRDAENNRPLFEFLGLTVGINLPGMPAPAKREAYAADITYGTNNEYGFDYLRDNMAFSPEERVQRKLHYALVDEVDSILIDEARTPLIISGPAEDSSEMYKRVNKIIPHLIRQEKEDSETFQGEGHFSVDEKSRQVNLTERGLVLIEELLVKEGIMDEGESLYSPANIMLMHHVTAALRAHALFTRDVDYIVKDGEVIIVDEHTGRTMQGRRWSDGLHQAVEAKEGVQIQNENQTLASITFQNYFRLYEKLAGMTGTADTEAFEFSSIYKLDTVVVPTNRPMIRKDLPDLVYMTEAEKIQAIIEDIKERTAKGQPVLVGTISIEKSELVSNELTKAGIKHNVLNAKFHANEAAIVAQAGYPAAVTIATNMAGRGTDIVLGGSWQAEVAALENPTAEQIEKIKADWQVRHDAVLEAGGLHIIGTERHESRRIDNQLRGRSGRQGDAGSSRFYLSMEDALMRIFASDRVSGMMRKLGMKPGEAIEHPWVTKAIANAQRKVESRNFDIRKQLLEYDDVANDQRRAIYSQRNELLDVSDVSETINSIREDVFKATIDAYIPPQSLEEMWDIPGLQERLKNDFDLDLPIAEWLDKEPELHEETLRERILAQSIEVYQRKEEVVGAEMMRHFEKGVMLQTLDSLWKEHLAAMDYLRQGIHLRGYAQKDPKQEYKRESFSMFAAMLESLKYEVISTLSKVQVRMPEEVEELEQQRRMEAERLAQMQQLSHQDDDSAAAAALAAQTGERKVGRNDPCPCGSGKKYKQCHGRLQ
SMILES,Percent Effect [1],Percent Effect [2],Percent Effect [3],Percent Effect [4],Percent Effect (Trypanosoma cruzi),Percent Effect [5],Percent Effect [6],Percent Effect (Homo sapiens),Percent Effect [7],Percent Effect [8],Percent Effect [9]
CN(CCO)C(=O)c1coc(CN2CCN(c3ccccc3F)CC2)n1,-2.04%,13.3%,-1.48%,17.7%,-0.0974%,49.5%,20.2%,11.4%,6.01%,21%,97.1%
COc1cc(C(=O)N2CCCC(CNS(C)(=O)=O)C2)cc(OC)c1C (configuration not stated),-5.54%,13.5%,77.8%,-1.48%,2.74%,0.802%,1.26%,11%,7.39%,16.1%,-4.09%
O=C(Nc1ccccc1)c1nn(C2CCS(=O)(=O)C2)c2c1CCCC2 (configuration not stated),-4.15%,5.26%,5.68%,0.438%,-1.07%,-2.37%,10.3%,8.39%,1.06%,10.4%,-4.11%
Cc1ccc(C(=O)N2C[C@@H]3OCCN(CCN4CCCC4)[C@@H]3C2)cn1,-3.52%,8.11%,0.326%,-5.24%,-2.25%,2.23%,21%,-5.79%,5.41%,15.4%,-1.17%
CCC(C)NC(=O)N1CCCn2cnc(CO)c2C1 (configuration not stated),-0.731%,2.74%,1.02%,5.8%,0.198%,2%,4.54%,6.37%,6.25%,6.17%,1.09%
Cc1cccc(C)c1OCCC(=O)N1CCC(c2nncn2C)CC1,-6.09%,23.4%,3.3%,8.75%,6.74%,-2.49%,6.76%,4.85%,6.8%,21.9%,-8.79%
Cc1oc(-c2ccsc2)nc1CC(=O)NCCS(C)(=O)=O,-3.85%,5.2%,2.35%,5.36%,-2.26%,-4.14%,9.48%,3.37%,-1.07%,6.17%,-2.55%
CC1CCN(c2ncc3c(n2)CN(c2ccc4c(c2)OCO4)C3=O)CC1,-4.8%,7.79%,-3.15%,7.77%,0.492%,-9.65%,14.1%,-2.83%,5.38%,11.1%,1.03%
CC(C)c1n[nH]c(C2CN(C(=O)CCCn3cccn3)CCO2)n1 (configuration not stated),0.0152%,-6.94%,-4.76%,-7.03%,-2.43%,2.21%,11.6%,-1.34%,-1.05%,0%,0.954%
O=C(C1SCCc2sccc21)N1CCC(O)CC1 (configuration not stated),-4.42%,-5.41%,2.06%,0.929%,-6.25%,0.833%,6.34%,5.86%,5.94%,1.22%,1.03%
Cc1ccsc1CN(Cc1ccccn1)CC(C)C,-2.24%,1.39%,-11.5%,11.7%,4.76%,8.39%,8.95%,-27.8%,7.37%,7.69%,-1.62%
CCc1nccn1C1CCCN(C(=O)c2cnn(C)c2C2CC2)C1 (configuration not stated),-5.61%,8.11%,-0.679%,1.6%,-6.51%,-4.41%,6.49%,23.9%,3.45%,6.17%,-2.99%
O=C(C1CC=CC1)N1C[C@@H]2[C@@H](C1)OCC(=O)N2Cc1cccnc1,-2.28%,-2.6%,12.1%,3.67%,0.888%,-3.23%,0.87%,15%,2.12%,6.41%,-4.72%
CCC(=O)N1CCN(C(=O)CCn2cccn2)CC1,-1.61%,24.3%,-7.17%,0.998%,6.96%,0.554%,8.62%,5.89%,6.93%,25.6%,-6.76%
CCCNC(=O)c1ccc2c(c1)C(=O)N(CC(C)C)C2=O,-2.78%,-8.11%,0.767%,5.78%,-2.32%,-10%,3.45%,0.98%,0.529%,2.44%,-2.46%
CCN(C(=O)COC)C(c1cccnc1)c1cc(C)cc(C)c1 (configuration not stated),0.0465%,2.74%,4.88%,27.6%,-11.3%,1.6%,12.9%,22.9%,-2.08%,-8.64%,-2.33%
CCC(=O)N1CCC2(COCc3c(C)nc(N(C)C)nc32)C1 (configuration not stated),-9.59%,0%,0.948%,16.9%,-0.586%,-0.417%,10.7%,4.78%,0%,3.66%,-4.5%
CN(C)S(=O)(=O)N1CCC(Oc2ccc(C#N)cc2)CC1,-1%,1.39%,2.51%,-6.53%,-6.12%,1.77%,16.8%,17.2%,2.1%,2.56%,-0.203%
Cc1cnn(CC2CCCN2Cc2coc(-c3ccccc3)n2)c1 (configuration not stated),0.182%,-11%,-9.12%,16.7%,6.46%,1.82%,1.77%,-7.46%,3.23%,5%,-6.56%
CC(C)SCC(=O)N1CCc2c(nc(N(C)C)nc2N(C)C)C1,-5.05%,13.3%,-4.26%,19.7%,6.52%,5.73%,13.8%,10.8%,2.73%,8.64%,-8.15%
CC(C)c1cc(NCC(C)N2CCCC2)n2nccc2n1 (configuration not stated),1.2%,8.11%,1.17%,6.08%,-2.51%,-1.43%,20.5%,6.7%,12.2%,17.1%,-5.28%
O=C(Nc1ccccc1F)N1CCN(Cc2noc(C3CC3)n2)CC1,-1.58%,11.4%,5.8%,0.391%,-2.36%,4.09%,8.4%,4.54%,5.21%,20.2%,-23.3%
